Bioassay records deposited in PubChem by National Center for Advancing Translational Sciences (NCATS).
An excerpt weighted towards active compounds, which were near 8% of everything screened.
Marburg entry = blocks Marburg virus binding or cell entry | Potency, µM (series often up to 49.2 µM), inactives show at the top dose activity change, negative = inhibition, actives largely listed as inhibitors | AID 720532 | Marburg virus pseudotype entry/binding inhibition, cell-based | hit rate 6.5% among 18,000
Lassa entry = inhibitors of Lassa virus binding or entry into cells; Lassa virus pseudotyped entry inhibition, cell-based qHTS; Potency, µM (top dose mostly 49.2 µM), without a hit: at the highest dose activity change, negative = inhibition, actives largely listed as inhibitors; hit rate 4.1% among 18,000; AID 720533
* marks the source's active call; other numbers are inactive results; ? = inconclusive; . = no result shown; ! = a repeat was not active; [ ] = another dose, or the depositor's remark. The call rests on the fitted dose curve; tested in HEK293 cells. On the % scale 0 is the no-effect control and ±100 the full control effect; potency means the concentration at half of the fitted maximal effect.

SMILES	Marburg entry	Lassa entry
CC[C@@H](C)[C@H]1O[C@]2(CC[C@@H]1C)C[C@@H]1C[C@H](C/C=C(/C)[C@H](O[C@@H]3C[C@H](OC)[C@H](O[C@@H]4C[C@H](OC)[C@@H](O)[C@H](C)O4)[C@H](C)O3)[C@@H](C)/C=C\C=C3CO[C@@H]4[C@H](O)C(C)=C[C@@H](C(=O)O1)[C@]34O)O2 (tested in a mixture with another compound)	-4.2%	?
CC1=C(C(=O)Nc2ccc3[nH]ncc3c2)C(c2ccc(F)cc2)NC(=O)N1 (centres undefined)	7.6%	?
CCc1cc2c(nc1CC)CCN(CCC(C)=NOCC[C@@H]1C=C[C@H](OC(C)=O)[C@@H](COC(C)=O)O1)C2	?	10.1%[8.59 µM]
Fc1ccc(C(c2ccc(F)cc2)N2CCN(C/C=C/c3ccccc3)CC2)cc1	2.51µM*	31.6µM*!
COC(=O)N[C@H](CC(C)=O)c1ccc(Cl)cc1	2.9%[8.59 µM]	-20.9%[8.59 µM]
C=C(CO[C@@H]1C=C[C@@H](c2ccccc2)O[C@@H]1CO)c1ccccc1	-2.0%[8.59 µM]	-23.9%[8.59 µM]
COc1ccc(C(=O)CC(=O)c2c(O)cc(OC)cc2OC)cc1	18.3%[8.59 µM]	-12.5%[8.59 µM]
COc1ccc([C@@H]2Sc3ccccc3N(CCN(C)C)C(=O)[C@@H]2OC(C)=O)cc1	28.2µM*	4.47µM*
O=C(CCCN1CCC(O)(c2ccc(Cl)cc2)CC1)c1ccc(F)cc1	12.6µM*	?
COc1cc2c(cc1OC)[C@@H]1O[C@](c3ccsc3)(C2)Oc2cc(-c3ccccc3)oc(=O)c21	?	16.9%[8.59 µM]
COC(=O)CC=C1c2ccccc2C[C@H](OC)[C@@H]1C	-1.1%[8.59 µM]	2.5%[8.59 µM]
Cc1cc(O)c(C=O)c(O)c1C(=O)O	-1.8%	0.5%
Cc1cc(-c2ccco2)cc(C)c1C=Cc1cncc(-c2nn[nH]n2)c1	?	-11.7%
CC(C(O)c1ccccc1)N(C)CCOC(c1ccccc1)c1ccccc1 (centres undefined)	8.91µM*	14.1µM*
COC(=O)c1c(C)cc(OC(=O)c2c(C)cc(O)c(C=O)c2O)c(C)c1O	?	7.94µM*
CC(C)C[C@H]1COc2cc(NC3CC3)ccc2S(=O)(=O)N1	12.7%	-10.4%
COc1ccc(C2/C=C\C(c3ccc(OC)cc3)N(Cc3ccc(F)cc3)C(=O)C(=O)N2Cc2ccc(F)cc2)cc1 (centres undefined)	10µM*	-23.9%
COc1cc([C@@H](NC(=O)C(F)(F)F)C2CCCCC=C2c2ccccc2)cc(OC)c1OC (some centres undefined)	9.8%[8.59 µM]	?
CC1=C(C/C=C(\C)CCC[C@H](C)CCC[C@H](C)CCCC(C)C)C(=O)c2ccccc2C1=O	-1.7%	-15.6%
OCCCNc1nccc(-c2c(-c3ccc(F)cc3)nn3cc(C(F)(F)F)ccc23)n1	?	-38.8%
CN(C)CC/C=C1/c2ccccc2COc2ccccc21	?	3.2%
OC[C@H]1O[C@@H](n2cnc3c(NCc4ccccc4)ncnc32)[C@H](O)[C@@H]1O	28.2µM*	?
C/C=C/c1ccc(OC)cc1	15.8%	-3.2%
CCCC[C@]12Cc3c(ccc4ccccc34)[C@H](O1)c1c(cc(C)oc1=O)O2	34.3%[8.59 µM]	4.8%[8.59 µM]
CCOC(=O)[C@]12C[C@@H]3OCCN(C(=O)N[C@@H]1c1ccccc1)[C@@H]32	1.5%[8.59 µM]	-5.6%[8.59 µM]
SMILES	Marburg entry	Lassa entry
COc1ccc(Nc2nccc(NCCO)n2)cc1	18.0%	6.0%
C=CC1CC2C=CCOP(=O)(O1)O2 (centres undefined)	?	-11.7%
CC(=O)NNC(=O)N1Cc2ccccc2Oc2ccc(Cl)cc21	4.9%	-11.1%
O=C(c1cccs1)N1C[C@H](O)[C@H](n2cc(C3CC3)nn2)C[C@@H]1c1ccccc1	-7.4%	-17.2%
NCCCCCCCCCCNS(=O)(=O)c1cccc2c(Cl)cccc12	9.5%	?
Clc1ccc(C(OCCN2CCCCC2)c2ccccc2)cc1 (centres undefined)	12.6µM*	?
Cc1ncc(CO)c(CO)c1O	28.2µM*!	-7.0%
COCC1CCCN(Cc2ccc3c(c2)CN(C(=O)c2cc(-c4ccccc4)n[nH]2)CCO3)C1 (centres undefined)	?	-17.9%
Cc1cc(O)cc(O)c1C(=O)OC1(C)C(=O)C=C2C=C(C=CCO)OC=C2C1=O (centres undefined)	52.0%[8.59 µM]	10.1%[8.59 µM]
CCc1cc(Cl)c(OC)c(C(=O)NC[C@@H]2CCCN2CC)c1O	4.47µM*	?
CC(CCC(=O)OC[C@H]1O[C@H](C#Cc2ccccc2)C=C[C@H]1Oc1ccc(C)cc1)=NO[C@@H](C)CN1CCCCc2nc(C)c(C)cc21	-16.3%[8.59 µM]	23.8%[8.59 µM]
CCN(CC)CCOC(=O)C1(C2CCCCC2)CCCCC1	11.2µM*!	?
CC(=O)C1=C(C)N(CCC=Cc2ccccc2)C(=O)NC1c1ccccc1 (centres undefined)	?	-10.8%[8.59 µM]
COC(=O)C1(C(=O)OC)C[C@@H]2CON=C2[C@@H]1c1ccccc1	1.5%[8.59 µM]	-3.3%[8.59 µM]
CC12C=C(C=CC=Cc3ccco3)C(C)(C1)C(C=Cc1ccco1)CC2=O (centres undefined)	-19.0%[8.59 µM]	0.0%[8.59 µM]
CN1CCN2c3ccccc3Cc3ccccc3C2C1 (centres undefined)	35.5µM*	?
C[C@H]1[C@@H](c2ccccc2)Oc2c(Cl)cccc2S(=O)(=O)N1Cc1cccc(Cl)c1	?	-28.2%
COC(=O)C1=C(C)NC(C)=C(C(=O)OCCSc2ccccc2)C1C (centres undefined)	?	12.6µM*
C=CCCOP1(=O)O[C@H](C=C)C[C@H](C=C)O1 (some centres undefined)	-10.3%	-13.1%
COc1ccc(CN2CCC3(CCC(CNC(=O)C4CCCO4)O3)CC2)c(C)c1C (centres undefined)	1.26µM*	-10.3%
C=C1CCC(O)C/C1=C/C=C1\CCC[C@@]2(C)C(C(C)/C=C/C(C)C(C)C)CC[C@@H]12 (some centres undefined)	-29.4%	-21.7%
CC1(C)C(=O)C=C[C@@]2(C)C1C=C[C@@]1(C)C2CC[C@@]2(C)C(c3ccoc3)OC(=O)C3OC312 (some centres undefined)	7.94µM*	?
CC(=O)Oc1c2c(c(CC=C(C)C)c3c1C(=O)C1=CC4CC5C(C)(C)OC(C/C=C(\C)C(=O)O)(C4=O)[C@]15O3)OC(C)(CCC=C(C)C)C=C2 (some centres undefined)	2.82µM*	?
O=C1C2CC=CCC2C(=O)N1SC(Cl)(Cl)Cl (centres undefined)	?	10µM*
CCC(=O)N[C@@H]1c2ccccc2C2(CCN(Cc3ccccn3)CC2)[C@H]1OC	9.1%	-3.8%
SMILES	Marburg entry	Lassa entry
COC(=O)C1=C(C(=O)OC)[C@@H]2Nc3ccccc3[C@@]23C[C@@H](C(=O)OC)N(C(=O)NC2CCCC2)C3=N1	-3.8%[8.59 µM]	0.8%[8.59 µM]
CN[C@@H](C)[C@H](O)c1ccccc1	15.1%	-9.8%
O=C(O)c1ccccc1Nc1cccc(OCc2ccc3ccccc3n2)c1	?	15.8µM*
COCc1cc2cc3c(cc2c2c(C(=O)OC)c(C(=O)OC)c(C(=O)OC(C)(C)C)n12)OCO3	-26.9%[8.59 µM]	.
COCCN1C(=O)NC(c2ccccc2)C(C(=O)OC)=C1C (centres undefined)	8.2%[8.59 µM]	-4.2%[8.59 µM]
CC1=C(C(=O)Nc2ccc3[nH]ncc3c2)C(c2ccc3ccccc3c2)CC(=O)N1 (centres undefined)	-7.2%	0.0%
C=C(C[C@]1(C(=O)OC)C[C@]2(CC=C(C)C)C(=O)C(C(=O)CC(C)C)=C(O)[C@@](CC=C(C)C)(C1)C2=O)C(=O)OC	4.4%[8.59 µM]	.
COC(=O)CC=C[C@@H](C)[C@@H](C=NOC[C@@H](O)COCc1ccco1)NS(=O)(=O)c1ccc(C)cc1	20.9%[8.59 µM]	-16.4%[8.59 µM]
